SMILES strings stand for the structures. This is part of a sample that, as a whole, favours compounds with a hit. Of some 79,000 tested, about 15% had one in any assay. Unmarked numbers belong to inactive results. Active and inactive are the calls of the source. No stated cut-off is given here; in the data, active means growth inhibition above about 70%; inactive means the rest.

This passage reports growth inhibition results from PubChem BioAssay (NCI).

Assay [1] is described as follows: NCI Yeast Anticancer Drug Screen. Data for the rad50 strain (AID 155).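 Further: 0% = growth of vehicle-only cultures of the same strain.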 To be noted: S. cerevisiae rad50 strain growth inhibition; at 50.0 µM; hits give high values. In short, it runs like this:
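Yeast carrying a defined DNA repair defect were exposed to test compounds, and growth was compared with vehicle-treated controls to give percent inhibition.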

Assay [2] is described as follows: NCI Yeast Anticancer Drug Screen. Data for the mec2-1 strain (AID 157). To be noted: S. cerevisiae mec2-1 strain, at 50.0 µM, hits give high values. In short, it runs like this:
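Strain: mec2-1 (DNA repair/cell cycle alteration). Compound exposure, then growth measured; inhibition expressed relative to vehicle.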

Assay [3] can be described thus: NCI Yeast Anticancer Drug Screen. Data for the sgs1 mgt1 strain (AID 161).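 Further: 0% = growth of cultures given vehicle only.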 To be noted: S. cerevisiae sgs1 mgt1 strain, at 50.0 µM, hits give high values. Summed up:
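Test agents were incubated with a DNA-repair-mutant yeast strain. Growth was then read and compared against vehicle-treated controls.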

A short description of assay [4]: NCI Yeast Anticancer Drug Screen. Data for the cln2 rad14 strain (AID 165).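 Further: 0% = growth equal to vehicle treated cultures.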 The following applies: S. cerevisiae cln2 rad14 strain, at 50.0 µM, hits give high values. In short, it runs like this: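 Compounds are applied to the cln2 rad14 yeast strain, and growth is then compared with that of vehicle-treated cultures to give inhibition.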
The nature of assay [5]: NCI Yeast Anticancer Drug Screen. Data for the bub3 strain (AID 167). The following applies: S. cerevisiae bub3 mutant strain, at 50.0 µM, hits give high values. Summed up: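 Compounds were applied to a genetically altered yeast strain carrying a cell-cycle control defect. Growth inhibition was scored against vehicle-treated controls.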
A short description of assay [6]: NCI Yeast Anticancer Drug Screen. Data for the mlh1 rad18 strain (AID 175). To be noted: S. cerevisiae mlh1 rad18 strain growth inhibition; at 50.0 µM; hits give high values. Summed up: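 Read-out is yeast growth inhibition, calculated against vehicle-only controls. The compound was applied to a strain engineered with DNA damage repair alterations.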

Turning to `CN(C)C1CCC(C=C(C2CCC(CC(=O)O)CC2)C2CCC(CC(=O)O)CC2)CC1` (stereo unspecified), the growth inhibition was -2.95% in assay [1]; -21.5% in assay [2]; 9.6% in assay [3]; 13.6% in assay [4]; 1.05% in assay [5]; 6.3% in assay [6].

As to `COc1cc(/C=C/C(=O)N[C@@H]2C(=O)N3[C@@H]2SC(C)(C)[C@@H]3C(=O)O)cc(OC)c1OC`, the growth inhibition was -5.6% in assay [1]; -18.4% in assay [2]; -34.8% in assay [3]; 10.1% in assay [4]; -7% in assay [5]; -43.9% in assay [6].

`CS(=O)CCNC(=O)NS(=O)(=O)c1ccc(Cl)cc1` (stereo unspecified): the growth inhibition in assay [1] is -2%; in assay [2], -18.9%; in assay [3] it was -11.3%; in assay [4] it was -10.2%; in assay [5], 3.05%; in assay [6], -3.15%.

As for `CN(C)c1ccc(/C=C\C(O)c2ccccc2)cc1` (stereo unspecified), the growth inhibition in assay [1] was 22.7%; in assay [2] it was 11.3%; in assay [3], 32.2%; in assay [4], 7.6%; in assay [5], 2.55%; in assay [6], 42%.

Consider `Cc1cccc(C(=O)N(C)C(c2ccco2)P(=O)(c2ccccc2)c2ccccc2)c1` (stereo unspecified), for which the growth inhibition in assay [1] was 19.9%; in assay [2] it was -16.4%; in assay [3] it was 68.2%; in assay [4], 27.1%; in assay [5], 33.1%; in assay [6], 2.9%.

For the molecule `COC1(NS(=O)(=O)c2ccc(C)cc2)CC1`, the growth inhibition was -43.8% in assay [1]; -25.2% in assay [2]; -12.1% in assay [3]; -39.1% in assay [4]; 10.4% in assay [5]; -3.85% in assay [6].

On to `COC(=O)NC1(NC(=O)OC)NC(=O)c2cc(OC)c(OC)cc2N1`, for which the growth inhibition in assay [1] was 6.25%; in assay [2], -10.4%; in assay [3], 27.4%; in assay [4] it was -16.5%; in assay [5], 6.55%; in assay [6], 5.75%.

Consider `O=C(O)Cc1ccc(Br)cc1`, for which the growth inhibition was 29.4% in assay [1]; -8.95% in assay [2]; 11.9% in assay [3]; 10.8% in assay [4]; 1.1% in assay [5]; 5.7% in assay [6].

In the case of `CCCCCCCCCCCCCCCC(=O)Nc1ccc(C(=O)C[n+]2ccc3c(NC(=O)CCC(=O)OC)cccc3c2)cc1`, the growth inhibition was 3.4% in assay [1]; -12.2% in assay [2]; 3% in assay [3]; -0.95% in assay [4]; 8.55% in assay [5]; -10.6% in assay [6].

Turning to `CC(C)C[C@H](NC(=O)[C@H](CCc1ccccc1)NC(=O)c1ccc2ccccc2n1)B(O)O`, the growth inhibition was 60.8% in assay [1]; 64.7% in assay [2]; 55.5% in assay [3]; 73.8% (active) in assay [4]; 84.7% (active) in assay [5]; 82.5% (active) in assay [6].

Turning to `C[N+](C)(CCO)CCN1c2ccccc2Sc2ccccc21`, the growth inhibition in assay [1] is -3.1%; in assay [2], -17.5%; in assay [3], 10.2%; in assay [4], -23.6%; in assay [5], -14.6%; in assay [6] it was -3.7%.

Take `Cc1c2c([nH]c(=O)c1C)C=CC(Br)C2Br` (stereo unspecified): the growth inhibition in assay [1] was -0.7%; in assay [2], 0.55%; in assay [3] it was 1.5%; in assay [4], 3.2%; in assay [5] it was 0.2%; in assay [6] it was 6.95%.

As to `Cc1ccc(-n2c(O)c(N=Nc3ccccc3)c(=O)n(-c3ccccc3)c2=S)cc1`, the growth inhibition in assay [1] is 20.1%; in assay [2], -15.7%; in assay [3], 51.4%; in assay [4], -30.7%; in assay [5], -9.2%; in assay [6] it was -9.85%.

For the molecule `COC(=O)CC12CCCC(C)(CC(=O)N1)C2` (stereo unspecified), the growth inhibition in assay [1] was 16.4%; in assay [2] it was 1.25%; in assay [3], 12.5%; in assay [4], 15.8%; in assay [5], -4%; in assay [6], -0.5%.

For `COC(=O)C1CCC(C(=O)OC)CC1` (stereo unspecified), the growth inhibition in assay [1] was -4.3%; in assay [2], -22.6%; in assay [3], -2.3%; in assay [4], -1.15%; in assay [5] it was -9%; in assay [6], -11.1%.

For the molecule `CC(=O)CC(=O)N1CCCC(C)C1` (stereo unspecified), the growth inhibition in assay [1] is -2.85%; in assay [2], -40.8%; in assay [3], -38.5%; in assay [4], 9.1%; in assay [5] it was -10.9%; in assay [6], 1.3%.

Regarding `COC1(OC)CCC2C1C1CCC(OC)(OC)C21` (stereo unspecified), the growth inhibition in assay [1] was 1.7%; in assay [2], -3.35%; in assay [3] it was 11.3%; in assay [4], 8.75%; in assay [5], 3.4%; in assay [6], -17.4%.

Regarding `COC(=O)/C=C(/C(=O)OC)c1c(C)c(C)c2c(C)cc(C)cc(C)c1-2`, the growth inhibition in assay [1] was 20.7%; in assay [2], 14.4%; in assay [3] it was 3.8%; in assay [4], 17.4%; in assay [5], 34.9%; in assay [6], 22.2%.

Take `CC(=O)OC1CCC2(C)C(=CCC3C2CCC2(C)/C(=N\NS(=O)(=O)c4ccc(C)cc4)CCC32)C1` (stereo unspecified): the growth inhibition in assay [1] was 63.7%; in assay [2], 28.6%; in assay [3] it was 43.3%; in assay [4], -2.05%; in assay [5], 40.3%; in assay [6], 49.5%.

As to `CN(CCN(C)C(=O)CCn1cc(F)c(=O)[nH]c1=O)C(=O)CCn1cc(F)c(=O)[nH]c1=O`, the growth inhibition in assay [1] was 26.1%; in assay [2], 18.2%; in assay [3], 50.4%; in assay [4] it was 18.1%; in assay [5], 3.05%; in assay [6] it was 29.9%.

As for `O=C(O)c1ccc(Cl)cc1CC(Cl)(Cl)Cl`, the growth inhibition in assay [1] was 3.55%; in assay [2], 25.5%; in assay [3] it was 15.1%; in assay [4], 24.5%; in assay [5], 21.1%; in assay [6] it was 17.1%.
